{"source": "PubChem BioAssay (NCATS)", "note": "Records with an inconclusive call do not appear. A number with no mark means an inactive call. Activity calls are given as the source filed them. Unless noted, the call rests on the fitted dose curve; in most records, active means well fitted curve in either direction with a large enough effect (not every such curve was filed as active); inconclusive means small, poorly fitted or top-dose-only effect, or another doubt; inactive means flat fitted curve, though single readings scatter.", "data": [{"molecular_target": "Cytochrome P450 1A2 (Homo sapiens) (UniProt P05177)", "sequence (P05177 whole entry, looked up)": "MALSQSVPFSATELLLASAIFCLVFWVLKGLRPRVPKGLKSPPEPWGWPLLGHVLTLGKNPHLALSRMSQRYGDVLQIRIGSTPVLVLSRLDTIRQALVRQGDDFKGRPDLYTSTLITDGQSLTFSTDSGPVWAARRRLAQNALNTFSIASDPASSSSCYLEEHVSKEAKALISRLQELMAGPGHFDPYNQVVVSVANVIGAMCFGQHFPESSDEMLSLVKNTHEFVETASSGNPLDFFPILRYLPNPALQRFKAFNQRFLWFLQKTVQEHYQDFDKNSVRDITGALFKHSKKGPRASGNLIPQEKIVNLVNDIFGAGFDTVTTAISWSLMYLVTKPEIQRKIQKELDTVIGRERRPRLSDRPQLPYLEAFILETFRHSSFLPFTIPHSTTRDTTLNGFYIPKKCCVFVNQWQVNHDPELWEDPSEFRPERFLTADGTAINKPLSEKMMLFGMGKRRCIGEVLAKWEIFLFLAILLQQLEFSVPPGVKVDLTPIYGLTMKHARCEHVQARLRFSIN", "assay": "p450-cyp1a2 (AID 410; calls by dose curve; further: potency means the concentration at half of the fitted maximal effect;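 on activity change, negative = inhibition: -100% = full effect of reference inhibitor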)", "conditions": "recombinant CYP1A2, luciferin-ME demethylation, luminescence; series mostly up to 57 µM", "method_in_brief": "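20nM CYP1A2 with 100uM Luciferin-ME (at Km) in 100mM KPO4; compound preincubated 10 min, NADPH regeneration added, 60 min at room temperature. Luciferin quantified by luminescence after detection reagent; normalized to 57 uM furafylline.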", "values": [{"smiles": "O=S(=O)(c1ccccc1)N1CCC2(CCCN(Cc3nccs3)C2)CC1", "Potency": "inactive"}, {"smiles": "N#Cc1cccc(NC(=O)N2CCCC3(CCN(C(=O)c4csnn4)CC3)C2)c1", "Potency": "inactive"}, {"smiles": "O=C(c1cnccn1)N1CCC2(CC1)CN(Cc1cc(C(F)(F)F)cc(C(F)(F)F)c1)C2", "Potency": "inactive"}, {"smiles": "Cn1cccc1C(=O)N1CCC2(CCCN(c3ccccn3)C2)CC1", "Potency": "20 µM (active)"}, {"smiles": "N#Cc1cccc(NC(=O)N2CCCC3(CCN(C(=O)c4cccc(F)c4)CC3)C2)c1", "Potency": "12.6 µM (active)"}, {"smiles": "O=C(c1cnccn1)N1CCC2(CCCN(Cc3nccs3)C2)CC1", "Potency": "15.8 µM (active)"}, {"smiles": "Cn1cccc1C(=O)N1CCC2(CCN(Cc3nccs3)CC2)CC1", "Potency": "inactive"}, {"smiles": "COc1ccc(-c2nc3cnc(N4CCN(C)CC4)nc3n(CCC#N)c2=O)cc1", "Potency": "inactive"}, {"smiles": "N#Cc1ccc(CN2CCCC3(CCN(S(=O)(=O)c4ccccc4)CC3)C2)cc1", "Potency": "inactive"}, {"smiles": "O=S(=O)(c1ccccc1)N1CCC2(CCCN(Cc3ccncc3)C2)CC1", "Potency": "12.6 µM (active)"}, {"smiles": "CN(C)c1ccc(-c2nc(NC3CCNCC3)c3ccccc3n2)cc1", "Potency": "15.8 µM (active)"}, {"smiles": "N#Cc1cccc(NC(=O)N2CCCC3(CCN(C(=O)c4cc(C(F)(F)F)cc(C(F)(F)F)c4)CC3)C2)c1", "Potency": "6.31 µM (active)"}, {"smiles": "O=S(=O)(c1ccccc1)N1CCC2(CC1)CN(Cc1ccccc1)C2", "Potency": "inactive"}, {"smiles": "O=C(c1ccncc1)N1CCC2(CCCN(Cc3ccccc3)C2)CC1", "Potency": "inactive"}, {"smiles": "CNc1nc(-c2ccc(N(C)C)cc2)nc2ccccc12", "Potency": "0.2 µM (active)"}, {"smiles": "O=C(Nc1ccccc1)N1CC2(CCN(C(=O)c3cc(C(F)(F)F)cc(C(F)(F)F)c3)CC2)C1", "Potency": "inactive"}, {"smiles": "COc1ccccc1CN1CCC2(CCNCC2)CC1", "Potency": "inactive"}, {"smiles": "O=C(c1cc(C(F)(F)F)cc(C(F)(F)F)c1)N1CCC2(CCCN(Cc3ccncc3)C2)CC1", "Potency": "inactive"}, {"smiles": "Cn1c(=O)c(-c2cccs2)nc2cnc(Oc3ccccc3)nc21", "Potency": "7.94 µM (active)"}, {"smiles": "Cc1cnc(CNc2nc(-c3ccc4c(c3)OCO4)nc3ccccc23)cn1", "Potency": "2 µM (active)"}, {"smiles": "O=C(c1ccco1)N1CCC2(CCCN(Cc3ccccc3)C2)CC1", "Potency": "inactive"}, {"smiles": "O=C(Oc1ccccc1)N1CCC2(CCCN(c3ccc(-c4ccccc4)cc3)C2)CC1", "Potency": "inactive"}, {"smiles": "CC(=O)N1CCC[C@@]2(CCN(c3ccccc3)C2)C1", "Potency": "inactive"}]}, {"test_system": "not listed separately", "assay": "NFAT Signaling Pathway (AID 444);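 further: carbachol stimulus at about its EC50 of 1 µM final; on the % scale 0 is the no-effect control and ±100 the full control effect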", "conditions": "Jurkat NFAT-bla M1, carbachol, beta-lactamase ratio, 5 h; at 7.69 µM (top of the series) unless noted", "method_in_brief": "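Read-out: CCF4 FRET ratio (460 nm/530 nm) after 1 h RT dye loading, used for %activity and AC50 from titration series. Cells: Jurkat NFAT-β-lactamase/M1 line, treated with compound plus 1 uM carbachol for 5 h, 37 °C.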", "units": {"activity change, negative = inhibition": "%"}, "values": [{"smiles": "Cc1cnc(CNc2cc(-c3c(C)noc3C)ncn2)cn1", "activity change, negative = inhibition": 7.12}, {"smiles": "COc1ncc2nc(CCc3ccccc3)c(=O)n(Cc3ccc(F)cc3)c2n1", "activity change, negative = inhibition": -13.1}, {"smiles": "O=c1c(-c2ccc(F)c(F)c2)nc2cncnc2n1Cc1ccc(F)cc1", "activity change, negative = inhibition": -2.88}, {"smiles": "COc1ncc2nc(-c3ccc(F)cc3)c(=O)n(CCC#N)c2n1", "activity change, negative = inhibition": -5.63}, {"smiles": "COc1ccc(CNc2ncncc2-c2ccoc2)c(OC)c1", "activity change, negative = inhibition": 5.94}, {"smiles": "COc1ccc(Oc2ncc3nc(C)c(=O)n(CCc4ccccc4)c3n2)cc1", "activity change, negative = inhibition": 0.509}, {"smiles": "O=c1cnc2cnc(Oc3ccccc3)nc2n1C[C@H]1CCCO1", "activity change, negative = inhibition": -3.47}, {"smiles": "COc1cccc(Cn2c(=O)c(C)nc3cnc(N4CCOCC4)nc32)c1", "activity change, negative = inhibition": 2.68}, {"smiles": "O=c1c(-c2ccc(F)c(F)c2)nc2cncnc2n1Cc1ccccc1", "activity change, negative = inhibition": -10.8}, {"smiles": "COc1ncc2nc(CCc3ccccc3)c(=O)n(Cc3cccs3)c2n1", "activity change, negative = inhibition": -5.02}, {"smiles": "O=c1c(-c2ccccc2)nc2cncnc2n1Cc1ccc(F)cc1", "activity change, negative = inhibition": -1.65}, {"smiles": "COc1cccc(Cn2c(=O)cnc3cnc(N4CCOCC4)nc32)c1", "activity change, negative = inhibition": -0.938}, {"smiles": "COc1ccc(Oc2ncc3ncc(=O)n(Cc4cccc(OC)c4)c3n2)cc1", "activity change, negative = inhibition": -6.25}, {"smiles": "COc1ccc(Oc2ncc3ncc(=O)n(CCC#N)c3n2)cc1", "activity change, negative = inhibition": -5.59}, {"smiles": "COCCn1c(=O)c(C)nc2cnc(OCc3ccccc3)nc21", "activity change, negative = inhibition": -3.44}, {"smiles": "COc1cccc(Cn2c(=O)c(C)nc3cnc(Oc4ccccc4)nc32)c1", "activity change, negative = inhibition": -3.17}]}, {"test_system": "not listed separately", "assay": "Stat Signaling Pathway (AID 446);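 further: SIE-controlled beta-lactamase reporter measured as 460/530 nm FRET emission ratio; on the % scale 0 is the no-effect control and ±100 the full control effect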", "conditions": "ME-180 SIE beta-lactamase reporter, IL-6 stimulated, 5 h; at 7.69 µM (top of the series) unless noted", "method_in_brief": "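Reporter line: ME-180 cervical carcinoma, SIE-beta-lactamase. Treatment: compound with 40 pM IL-6, 5 hrs, 37 C, in low-serum OPTI-MEM with 10 mM HEPES pH 7.3. Detection: 460/530 nm fluorescence.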", "units": {"activity, negative = inhibition": "%"}, "values": [{"smiles": "O=S(=O)(c1ccccc1)N1CCC2(CCCN(Cc3nccs3)C2)CC1", "activity, negative = inhibition": -1.51}, {"smiles": "Cc1cnc(CNc2cc(-c3c(C)noc3C)ncn2)cn1", "activity, negative = inhibition": 12.1}, {"smiles": "N#Cc1cccc(NC(=O)N2CCCC3(CCN(C(=O)c4csnn4)CC3)C2)c1", "activity, negative = inhibition": -0.264}, {"smiles": "COc1ncc2nc(CCc3ccccc3)c(=O)n(Cc3ccc(F)cc3)c2n1", "activity, negative = inhibition": 2.49}, {"smiles": "O=C(c1cnccn1)N1CCC2(CC1)CN(Cc1cc(C(F)(F)F)cc(C(F)(F)F)c1)C2", "activity, negative = inhibition": -1.36}, {"smiles": "O=c1c(-c2ccc(F)c(F)c2)nc2cncnc2n1Cc1ccc(F)cc1", "activity, negative = inhibition": 1.58}, {"smiles": "COc1ncc2nc(-c3ccc(F)cc3)c(=O)n(CCC#N)c2n1", "activity, negative = inhibition": -0.246}, {"smiles": "N#Cc1cccc(NC(=O)N2CCCC3(CCN(C(=O)c4cccc(F)c4)CC3)C2)c1", "activity, negative = inhibition": -4.33}, {"smiles": "O=C(c1cnccn1)N1CCC2(CCCN(Cc3nccs3)C2)CC1", "activity, negative = inhibition": -4.76}, {"smiles": "Cn1cccc1C(=O)N1CCC2(CCN(Cc3nccs3)CC2)CC1", "activity, negative = inhibition": -1.77}, {"smiles": "COc1ccc(CNc2ncncc2-c2ccoc2)c(OC)c1", "activity, negative = inhibition": -9.38}, {"smiles": "N#Cc1ccc(CN2CCCC3(CCN(S(=O)(=O)c4ccccc4)CC3)C2)cc1", "activity, negative = inhibition": -1.86}, {"smiles": "O=S(=O)(c1ccccc1)N1CCC2(CCCN(Cc3ccncc3)C2)CC1", "activity, negative = inhibition": -3.44}, {"smiles": "COc1ccc(Oc2ncc3nc(C)c(=O)n(CCc4ccccc4)c3n2)cc1", "activity, negative = inhibition": 2.93}, {"smiles": "O=c1cnc2cnc(Oc3ccccc3)nc2n1C[C@H]1CCCO1", "activity, negative = inhibition": -8.07}, {"smiles": "COc1cccc(Cn2c(=O)c(C)nc3cnc(N4CCOCC4)nc32)c1", "activity, negative = inhibition": -1.29}, {"smiles": "N#Cc1cccc(NC(=O)N2CCCC3(CCN(C(=O)c4cc(C(F)(F)F)cc(C(F)(F)F)c4)CC3)C2)c1", "activity, negative = inhibition": -13.7}, {"smiles": "O=S(=O)(c1ccccc1)N1CCC2(CC1)CN(Cc1ccccc1)C2", "activity, negative = inhibition": 2.83}, {"smiles": "O=C(c1ccncc1)N1CCC2(CCCN(Cc3ccccc3)C2)CC1", "activity, negative = inhibition": -8.26}, {"smiles": "O=c1c(-c2ccc(F)c(F)c2)nc2cncnc2n1Cc1ccccc1", "activity, negative = inhibition": 3.53}, {"smiles": "COc1ncc2nc(CCc3ccccc3)c(=O)n(Cc3cccs3)c2n1", "activity, negative = inhibition": -3.9}, {"smiles": "COc1ccccc1CN1CCC2(CCNCC2)CC1", "activity, negative = inhibition": 6.24}, {"smiles": "O=c1c(-c2ccccc2)nc2cncnc2n1Cc1ccc(F)cc1", "activity, negative = inhibition": -6.53}, {"smiles": "O=C(c1cc(C(F)(F)F)cc(C(F)(F)F)c1)N1CCC2(CCCN(Cc3ccncc3)C2)CC1", "activity, negative = inhibition": -3.11}, {"smiles": "COc1cccc(Cn2c(=O)cnc3cnc(N4CCOCC4)nc32)c1", "activity, negative = inhibition": -11}, {"smiles": "O=C(c1ccco1)N1CCC2(CCCN(Cc3ccccc3)C2)CC1", "activity, negative = inhibition": 10.9}, {"smiles": "COc1ccc(Oc2ncc3ncc(=O)n(Cc4cccc(OC)c4)c3n2)cc1", "activity, negative = inhibition": -3}, {"smiles": "COc1ccc(Oc2ncc3ncc(=O)n(CCC#N)c3n2)cc1", "activity, negative = inhibition": -8.02}, {"smiles": "O=C(Oc1ccccc1)N1CCC2(CCCN(c3ccc(-c4ccccc4)cc3)C2)CC1", "activity, negative = inhibition": 6.94}, {"smiles": "COCCn1c(=O)c(C)nc2cnc(OCc3ccccc3)nc21", "activity, negative = inhibition": -9.48}, {"smiles": "COc1cccc(Cn2c(=O)c(C)nc3cnc(Oc4ccccc4)nc32)c1", "activity, negative = inhibition": -2.47}, {"smiles": "CC(=O)N1CCC[C@@]2(CCN(c3ccccc3)C2)C1", "activity, negative = inhibition": -6.46}]}]}
